Each compound was assayed against PEG-3 (UniProt Q6IN02) (assay: Peg3 promoter luciferase inhibitors, potency, dose response, cell-based, HeLa, CREF/GAPDH counter-screen panel (AID 624167)). Details: CREF/GAPDH counter-screens; HeLa PEG-Prom luciferase reporter, overnight, run 1, dose range 1, at 100 µM (top of the series) unless noted.
Chain of PEG-3 (Q6IN02 whole entry, looked up): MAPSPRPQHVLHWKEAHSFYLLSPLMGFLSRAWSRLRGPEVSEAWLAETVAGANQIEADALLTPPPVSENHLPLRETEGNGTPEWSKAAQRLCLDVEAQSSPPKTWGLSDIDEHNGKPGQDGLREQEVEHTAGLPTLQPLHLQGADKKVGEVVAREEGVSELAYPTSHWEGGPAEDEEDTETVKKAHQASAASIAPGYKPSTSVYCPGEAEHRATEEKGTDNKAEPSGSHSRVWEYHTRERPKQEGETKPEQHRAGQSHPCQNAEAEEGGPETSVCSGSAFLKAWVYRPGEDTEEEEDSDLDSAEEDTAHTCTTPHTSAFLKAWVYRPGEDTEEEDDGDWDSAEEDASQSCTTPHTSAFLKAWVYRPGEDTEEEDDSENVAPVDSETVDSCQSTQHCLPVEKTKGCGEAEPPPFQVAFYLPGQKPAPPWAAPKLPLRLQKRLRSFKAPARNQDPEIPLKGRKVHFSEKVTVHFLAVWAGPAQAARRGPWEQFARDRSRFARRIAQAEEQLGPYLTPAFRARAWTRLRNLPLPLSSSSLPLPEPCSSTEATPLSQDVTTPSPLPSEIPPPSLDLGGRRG

Compound | inhibition [%]
Cn1c(=O)c(C(=O)CCl)c(N)n(Cc2ccccc2)c1=O | 102
CCc1ccc(OCCNc2cc(N3CCNC(C)C3)ccc2[N+](=O)[O-])cc1 (stereo not given) | 99.6
O=C(Nc1ccc(S(=O)(=O)NC2=NCCCCC2)cc1)c1ccc([N+](=O)[O-])s1 | 102
CCCCCCCn1c(=N)n(CC(O)c2ccco2)c2ccccc21 (stereo not given) | 101
COc1ccc(C(=O)Nc2cccc(C(=O)N/N=C/c3ccc(OC)cc3OC)c2)cc1 | 84.1
CN(C)S(=O)(=O)c1cccc(NC(=O)CSc2cccc3cccnc23)c1 | 99.3
CC1(C)C(=O)C=CC(=O)C(C)(C)C(=O)C=CC(=O)C(C)(C)C2=CC=C(O2)C(C)(C)C(=O)C=CC1=O | 102
CC1(C)CC(NC(=O)c2sc3cc(Cl)ccc3c2Cl)CC(C)(C)N1 | 99.4
Cc1cccc(/C=C2/Sc3ccc(C(=O)NCCN4CCCC4)cc3NC2=O)c1 | 99.2
NC(=O)c1nsc(C(=O)N(c2ccccc2F)C(C(=O)NCc2ccccc2)c2ccc(O)cc2)c1N (stereo not given) | 98.6
CCCCCCCCNCCS(=O)(=O)NCc1ccc(OC)cc1 | 98.9
Cc1ccc(Cn2c(=N)n(CC(=O)c3ccccc3)c3ccccc32)cc1 | 101
Cc1ccc2[nH]c3c(c2c1)CCCC3NC(=O)CCl (stereo not given) | 97
CCOC(=O)C1CCN(c2cc3c(cc2NC(=O)c2ccccc2OCC)n(C)c(=O)n3C)CC1 | 101
COc1ccc(-c2sc3ccccc3c2-c2ccc(OCCN3CCCCC3)cc2)cc1 | 99.5
CCN(Cc1ccccc1)S(=O)(=O)c1ccc(C(=O)N(CCCN(C)C)c2nc3cc4c(cc3s2)OCCO4)cc1 | 99.4
COc1ccc(C2c3ccc4ccccc4c3Oc3ncn(CCCO)c(=N)c32)cc1 (stereo not given) | 102
COc1ccc(C[C@H]2CN3C(=NC[C@@H]3Cc3ccc(O)cc3)N2C[C@H](C)NC(=O)c2ccc(C)c(Br)c2)cc1 | 102
COc1ccc(CCn2c(=N)c(C(=O)NC3CCCC3)cc3c(=O)n4cccc(C)c4nc32)cc1 | 44.4
COc1cccc(NC(=O)CN(C)C(=O)c2cccnc2Nc2cccc(C(F)(F)F)c2)c1 | 102

Compound | inhibition [%]
O=C(NC1=C(NC2CCS(=O)(=O)C2)C(=O)c2ccccc2C1=O)c1ccccc1 (stereo not given) | 102
O=C1c2ccccc2C(=O)C12OC2c1ccc(Cl)cc1Cl (stereo not given) | 99
Cc1cc(Br)ccc1NC(=O)CN1C(=O)C2C3CC(c4ccccc4)C(C3)C2C1=O (stereo not given) | 99.9
O=Nc1c(O)ccc2cc(S(=O)(=O)O)ccc12 | 84.7
COc1cccc(Nc2nc(C(N)Cc3ccccc3)cs2)n1 (stereo not given) | 97.8
COc1ccc(C(O)(CCC(C)C)C(CN2CCOCC2)c2ccccc2)cc1 (stereo not given) | 96.5
COc1cccc(C(=O)O/N=C(\N)c2ccccn2)c1 | 102
O=C(NC1CCCCC1)Sc1ccc(Cl)cc1 | 102
CN(C)CCNC(=O)c1sc2nc(-c3ccccc3)cc(C(F)(F)F)c2c1N | 102
COC(=O)C1=C(C(=O)OC)C(C(=O)OC)C(C(=O)OC)C(C(=O)OC)(C(=O)OC)C(C(=O)OC)=C1C(=O)OC (stereo not given) | 99
CC(=O)NC(c1ccc(C)cc1)c1cc(Cl)c2cccnc2c1O (stereo not given) | 88.1
Cc1cc(C(=O)CN2C(=O)c3ccccc3S2(=O)=O)c(C)n1C(C)C | 101
O=S(=O)(c1cccc(F)c1)N1CCN(c2nc(-c3cccnc3)nc3ccccc23)CC1 | 26.5
CC(C)n1cc(CN2CCC(C(=O)Nc3cccc(-c4cccc(Cl)c4)c3)CC2)cn1 | 99.3
Cc1ccc(-n2cc(CNCCCn3ccnc3C)c(-c3ccc(F)cc3)n2)cc1 | 99.8
COc1cccc(CN(C)C(=O)c2cc(-c3cccs3)nc3ccccc23)c1 | 84
COc1ccc(CCNC(=O)C(=O)NCC2CCCN2S(=O)(=O)c2ccccc2)cc1OC (stereo not given) | 97.2
CC(=O)c1cccc(NC(=O)c2cccc3c(-c4cccnc4)coc23)c1 | 36.4
CC(C)(C)c1ccc(OCCCNCc2ccccc2)cc1 | 99.8
O=C(C[C@H]1C[C@H](C(=O)N2CCCCC2)[C@@]2(CCc3ccccc3)c3[nH]c4ccc(Cl)cc4c3CCN2C1=O)NCCc1ccccn1 | 94

Reference: PubChem BioAssay
